This passage reports outcome and AC50 results from PubChem BioAssay (EPA / NIEHS).

Molecules are shown by their SMILES. Results filed as inconclusive are left out. The source made the active and inactive calls. How the source made its calls, unless noted: active means hit-call score of the fitted dose curve at least 0.9, where 1 is the maximum; inconclusive means response in the unintended direction; inactive means score below 0.9.

Assay [1] addresses Glutamate receptor ionotropic, kainate 1 (Rattus norvegicus) (UniProt P22756). The assay is described as follows: NVS_IC_rKAR: NovaScreen (NVS) Ion Channel Assay for rat Kainic Acid Receptors (KAR) (AID 2283334; active means hit-call score of the fitted dose curve at least 0.9, where 1 is the maximum; inactive means score below 0.9). The method, then: NVS_IC_rKAR is a biochemical, single-readout assay that uses extracted gene-proteins from Rat forebrain membranes in a tissue-based cell-free assay. Measurements were taken 1 hour after chemical dosing in a 48-well plate.NVS_IC_rKAR is one of one assay component(s) measured or calculated from the NVS_IC_rKAR assay. It is designed to make measurements of radioligand binding, a form of binding reporter, as detected with scintillation counting signals by Filter-based radiodetection technology.Data from the assay component NVS_IC_rKAR was analyzed into 1 assay endpoint. This assay endpoint, NVS_IC_rKAR, was analyzed in the positive analysis fitting direction relative to DMSO as the negative control and baseline of activity. […] Furthermore, this assay endpoint can be referred to as a primary readout, because the performed assay has only produced 1 assay endpoint. […]
Binding assays used specific radioligands (tritiated, iodinated) with non-radioactive competitive displacement ligands in agonist or antagonist protocols (as indicated) and various reference compounds and inhibitors to titrate specific binding to receptors and transporters. Most enzyme assays (CYPs, kinases, phosphatases, proteases, HDACs) used recombinant protein and specific substrates (fluorescence mostly, some colorimetric and radioactive) and inhibitors, followed by a biochemical separation of substrate and product. […]

The target in assay [2] is bovine Gamma-Aminobutyric Acid Type A Receptor Agonist (GABAR Agonist), GABRA1 (gene 780973) (UniProt P08219). The assay is described as follows: NVS_LGIC_bGABAR_Agonist: NovaScreen (NVS) Ligand-Gated Ion Channel Assay for bovine Gamma-Aminobutyric Acid Type A Receptor Agonist (GABAR Agonist) (AID 2283338). The essentials: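 Radioligand binding to bovine cerebellar membranes in agonist format, read by filter-based scintillation counting after 1 h. Primary screen in duplicate at 25 uM, with actives followed in concentration series. Gain of signal versus DMSO.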
Chain of bovine Gamma-Aminobutyric Acid Type A Receptor Agonist (GABAR Agonist), GABRA1 (gene 780973) (P08219 whole entry, looked up): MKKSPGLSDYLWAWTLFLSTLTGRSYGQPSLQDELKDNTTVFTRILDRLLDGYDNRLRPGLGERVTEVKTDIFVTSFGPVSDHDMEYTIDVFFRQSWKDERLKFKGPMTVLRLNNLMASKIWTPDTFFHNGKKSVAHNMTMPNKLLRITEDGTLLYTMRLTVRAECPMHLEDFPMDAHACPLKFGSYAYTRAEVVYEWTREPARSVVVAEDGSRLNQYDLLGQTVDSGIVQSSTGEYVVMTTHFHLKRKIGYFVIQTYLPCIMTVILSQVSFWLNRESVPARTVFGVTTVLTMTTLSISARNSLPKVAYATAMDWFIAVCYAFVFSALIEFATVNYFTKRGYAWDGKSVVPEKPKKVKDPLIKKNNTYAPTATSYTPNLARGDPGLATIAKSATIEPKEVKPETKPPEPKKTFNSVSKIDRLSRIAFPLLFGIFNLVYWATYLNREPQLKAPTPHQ

Assay [3] deals with rat Gamma-Aminobutyric Acid Type A Receptor BDZ, alpha 6 site (GABARa6), Gabra6 (gene 29708) (UniProt P30191). The assay is described as follows: NVS_LGIC_rGABARa6: NovaScreen (NVS) Ligand-Gated Ion Channel Assay for rat Gamma-Aminobutyric Acid Type A Receptor BDZ, alpha 6 site (GABARa6) (AID 2283339). The essentials: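 Actives from a 25 uM duplicate screen were retested in concentration series (max 50 uM). Specific radioligand displacement from rat cerebellar membranes was counted by filter-based scintillation at 1 h; DMSO served as baseline.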
Chain of rat Gamma-Aminobutyric Acid Type A Receptor BDZ, alpha 6 site (GABARa6), Gabra6 (gene 29708) (P30191 whole entry, looked up): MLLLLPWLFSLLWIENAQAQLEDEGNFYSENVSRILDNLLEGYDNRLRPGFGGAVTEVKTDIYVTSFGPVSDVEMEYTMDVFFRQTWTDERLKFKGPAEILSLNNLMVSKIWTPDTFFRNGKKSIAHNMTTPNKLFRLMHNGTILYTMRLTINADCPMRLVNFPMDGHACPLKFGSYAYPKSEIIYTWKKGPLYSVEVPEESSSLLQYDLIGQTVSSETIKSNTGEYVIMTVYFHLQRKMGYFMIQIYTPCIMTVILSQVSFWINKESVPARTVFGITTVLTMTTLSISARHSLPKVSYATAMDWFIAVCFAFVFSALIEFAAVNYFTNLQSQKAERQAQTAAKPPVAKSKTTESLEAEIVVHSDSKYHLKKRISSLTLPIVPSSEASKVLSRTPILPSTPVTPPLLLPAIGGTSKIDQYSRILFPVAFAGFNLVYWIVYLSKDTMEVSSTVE

For assay [4], the target named is rat Glutamate, MK-801 Agonist Site (GluNMDA_MK801), Grin1 (gene 24408) (UniProt P35439). In words: NVS_LGIC_rGluNMDA_MK801_Agonist: NovaScreen (NVS) Ligand-Gated Ion Channel Assay for rat Glutamate, MK-801 Agonist Site (GluNMDA_MK801) (AID 2283340). The essentials: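 Rat forebrain membrane preparation; MK-801-site radioligand binding read by filtration and scintillation after 1.5 h. Single-point 25 uM duplicate screen, followed by singleton concentration series to 50 uM max; DMSO baseline.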

Chain of Glutamate receptor ionotropic, kainate 1 (Rattus norvegicus) (P22756 whole entry, looked up): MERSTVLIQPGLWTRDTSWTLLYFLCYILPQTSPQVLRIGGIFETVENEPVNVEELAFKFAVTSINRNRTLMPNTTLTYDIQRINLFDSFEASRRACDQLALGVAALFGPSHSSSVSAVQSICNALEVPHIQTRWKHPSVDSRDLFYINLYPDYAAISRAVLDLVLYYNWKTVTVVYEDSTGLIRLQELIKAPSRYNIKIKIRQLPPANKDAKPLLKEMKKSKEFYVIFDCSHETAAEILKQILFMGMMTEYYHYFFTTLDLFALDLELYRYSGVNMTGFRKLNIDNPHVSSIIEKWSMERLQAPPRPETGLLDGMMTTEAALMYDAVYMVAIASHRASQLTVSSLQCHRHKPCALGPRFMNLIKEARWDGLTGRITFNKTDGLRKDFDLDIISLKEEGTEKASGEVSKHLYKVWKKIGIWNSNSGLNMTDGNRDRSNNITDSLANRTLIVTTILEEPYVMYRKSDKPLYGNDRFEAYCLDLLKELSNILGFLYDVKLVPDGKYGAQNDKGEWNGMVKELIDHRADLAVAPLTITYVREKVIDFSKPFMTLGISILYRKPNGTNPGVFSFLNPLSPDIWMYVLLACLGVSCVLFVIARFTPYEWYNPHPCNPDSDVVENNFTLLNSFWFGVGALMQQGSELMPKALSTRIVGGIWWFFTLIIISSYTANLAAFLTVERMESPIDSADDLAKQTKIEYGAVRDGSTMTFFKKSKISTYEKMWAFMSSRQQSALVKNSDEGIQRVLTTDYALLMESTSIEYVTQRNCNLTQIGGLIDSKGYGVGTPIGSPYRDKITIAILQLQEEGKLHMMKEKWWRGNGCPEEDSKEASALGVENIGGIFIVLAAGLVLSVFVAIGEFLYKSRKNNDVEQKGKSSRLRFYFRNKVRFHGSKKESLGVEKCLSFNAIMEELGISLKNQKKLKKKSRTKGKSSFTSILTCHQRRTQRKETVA

As to `CO/N=C(/C1=NOCCO1)c1ccccc1Oc1ncnc(Oc2ccccc2Cl)c1F`, the result in assay [1] was inactive.

As for `Nc1cnn(-c2ccccc2)c(=O)c1Cl`, the outcome in assay [2] was inactive.

Consider `CCCCC(O)(Cn1cncn1)c1ccc(Cl)cc1Cl` (centres undefined), for which, in assay [3], the AC50 was 1.89 µM (active). Further, the outcome in assay [4] was inactive.
